The nature of assay [1]: Nuclear factor erythroid 2-related factor 2/antioxidant responsive element (Nrf2/ARE) small molecule agonists: qHTS cell viability counter screen in human keratinocytes (AID 1919968; active = well fitted curve in the direction sought with a large enough effect in the repeat runs; an effect the other way counts as inactive or inconclusive; note: nearly all actives have a fitted effect of over 55% in size; note: potency is the fitted concentration of half-maximal effect). The essentials: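 Parallel cytotoxicity read: KeratinoSens HaCaT cells, compound treatment 23 h, viability by CellTiter-Fluor fluorescence 1 h post-reagent.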
Background: Quantitative high-throughput screening tests each substance at several concentrations.

The nature of assay [2]: Nuclear factor erythroid 2-related factor 2/antioxidant responsive element (Nrf2/ARE) small molecule agonists: luciferase reporter gene qHTS assay in human keratinocytes (AID 1919969). Note: nearly all actives have a fitted effect of over 35% in size. Note: potency is the fitted concentration of half-maximal effect. On the technique in general: Reporter assays use an easily measured gene product as a stand-in for the process of interest.
In assay [3] the target is Gonadotropin-releasing hormone receptor (Homo sapiens) (UniProt P30968). As to the kind of experiment: Human gonadotropin-releasing hormone receptor (GnRHR) small molecule agonists, calcium flux assay in GnRHR-HEK293 cells (AID 1920063). Note: nearly all actives have a fitted effect of over 35% in size. In outline:
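Calcium flux, agonist mode, human GnRHR stably integrated in HEK293; dye 1 h at 37 C before compound; Ex/Em=480/540 kinetic read, 3 min; 15 concentrations, triplicate.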

The target in assay [4] is KiSS-1 receptor (Homo sapiens) (UniProt Q969F8). Kind of assay: Human kisspeptin (KISS1R) small molecule agonists, calcium flux assay in KISS1R-HEK293 cells (AID 1920064; active = well fitted curve in the direction sought with a large enough effect in the repeat runs; an effect the other way counts as inactive or inconclusive). The essentials:
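Triplicate 15-concentration series were applied to dye-loaded human KISS1R HEK293 cells, and agonist-evoked calcium fluorescence was captured for 3 min.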

Assay [5] can be described thus: G protein-coupled receptor (GPCR) small molecule agonists, calcium flux assay: HEK293 wild type cell line counter screen (AID 1920065). The essentials:
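Non-specific calcium responders were flagged by adding DMSO-dissolved compounds to dye-loaded cells and reading 480/540 nm fluorescence each second for 3 min; ATP served as positive control.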
In general terms: A change in cytosolic calcium serves as a functional read-out for many receptors and channels.

A short description of assay [6]: p53 small molecule agonists, cell-based qHTS assay with human liver microsomes (AID 1963577). The essentials:
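Fluorescence of the beta-lactamase reporter in p53RE-bla cells, detected with LiveBLAzer substrate (2 h, room temperature, dark), served as the read-out after 16 h compound exposure at 37 C with human liver microsomes and NADPH, each 0.5 mg/mL final.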

The nature of assay [7]: p53 small molecule agonists, cell-based qHTS assay with rat liver microsomes (AID 1963578). In outline:
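Cells carrying a p53 response element–beta-lactamase reporter were plated and rested 5 h, then dosed with compound in DMSO plus rat liver microsomes and NADPH, each at 0.5 mg/mL final. After 16 h at 37 C, LiveBLAzer substrate was added for 2 h.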

Assay [8] is described as follows: p53 small molecule agonists, cell-based qHTS assay with human liver microsomes: qHTS cell viability counter screen (AID 1963579). Note: nearly all actives have a fitted effect of over 45% in size. The essentials:
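Cytotoxicity counter screen: p53RE-bla, 4,000 cells/well; 5 h settle, 37 C/5% CO2; cpd + HLM 0.5 mg/mL + NADPH 0.5 mg/mL (final); 16 h, 37 C; CellTiter-Glo, 30 min RT, luminescence.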

A short description of assay [9]: p53 small molecule agonists, cell-based qHTS assay with rat liver microsomes: qHTS cell viability counter screen (AID 1963580). Note: nearly all actives have a fitted effect of over 45% in size. In outline:
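Rat liver microsome (0.5 mg/mL final) and NADPH (0.5 mg/mL final) co-incubation with compounds for 16 h at 37 C on HCT-116 p53RE-bla cells; cytotoxicity taken from intracellular ATP luminescence.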

The nature of assay [10]: p53 small molecule agonists, cell-based qHTS assay: qHTS cell viability counter screen (AID 1963581). Note: nearly all actives have a fitted effect of over 45% in size. The essentials:
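Multiplexed with the reporter read, a CellTiter-Glo step (30 min, room temperature) gauges ATP-based viability of HCT-116 p53RE-bla cells after 16 h compound incubation at 37 C.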

In assay [11] the target is 5-hydroxytryptamine receptor 2A (Homo sapiens) (UniProt P28223). Kind of assay: 5-hydroxytryptamine receptor 2A (HTR2A) small molecule antagonists, cell-based qHTS assay (AID 1963586). Note: nearly all actives have a fitted effect of over 45% in size. The essentials: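 CHO cells stably expressing human HTR2A were plated for 18 h at 37 C, then loaded with calcium dye for 1 h. Compounds were preincubated 5 min at room temperature before DOI (4 nM solution) was added. Kinetic fluorescence was read for 3 min.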
Chain of 5-hydroxytryptamine receptor 2A (Homo sapiens) (P28223 whole entry, looked up): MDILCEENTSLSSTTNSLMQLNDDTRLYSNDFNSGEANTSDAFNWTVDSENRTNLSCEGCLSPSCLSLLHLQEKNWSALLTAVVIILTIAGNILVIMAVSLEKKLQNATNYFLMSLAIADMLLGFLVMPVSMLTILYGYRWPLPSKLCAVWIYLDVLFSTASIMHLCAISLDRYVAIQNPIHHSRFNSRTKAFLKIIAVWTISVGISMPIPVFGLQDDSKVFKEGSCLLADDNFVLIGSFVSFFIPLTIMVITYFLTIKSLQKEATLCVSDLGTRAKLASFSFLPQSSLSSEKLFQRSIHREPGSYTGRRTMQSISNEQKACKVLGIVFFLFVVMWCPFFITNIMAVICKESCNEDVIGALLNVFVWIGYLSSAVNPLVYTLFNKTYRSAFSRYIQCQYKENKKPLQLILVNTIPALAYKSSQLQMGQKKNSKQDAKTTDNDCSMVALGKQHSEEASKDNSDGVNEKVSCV

Assay [12] shares this target. Kind of assay: 5-hydroxytryptamine receptor 2A (HTR2A) small molecule agonists, cell-based qHTS assay (AID 1963587). Note: nearly all actives have a fitted effect of over 30% in size. In outline: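 Kinetic calcium-flux fluorescence (2 min, 1 sec intervals) after compound addition in agonist mode. HTR2A-CHO cells were cultured 18 h, then dye-loaded 1 h at 37 C.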
Assay [13] has as its target Muscarinic acetylcholine receptor M1 (Homo sapiens) (UniProt P11229). As to the kind of experiment: Cholinergic receptor muscarinic 1 (CHRM1) small molecule antagonists, cell-based qHTS assay (AID 1963588). Note: nearly all actives have a fitted effect of over 40% in size. In outline:
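Compounds were tested at 15 concentrations in three independent runs. Dye-loaded CHRM1-CHO cells were exposed 5 min at room temperature before stimulation by acetylcholine added at 50nM. Intracellular calcium was read kinetically on FDSS for 3 min.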

Assay [14] has the same target. Kind of assay: Cholinergic receptor muscarinic 1 (CHRM1) small molecule agonists, cell-based qHTS assay (AID 1963589). Note: nearly all actives have a fitted effect of over 35% in size. The essentials:
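qHTS, 15-point titration, 3 independent runs: compounds pin-transferred onto dye-loaded CHRM1-CHO cells (human M1), calcium fluorescence followed every second to detect agonism.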

The nature of assay [15]: cAMP Responsive Elements (CRE) small molecule agonists, cell-based qHTS assay (AID 1963590). In outline:
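Quantitative HTS for CRE agonists: HEK 293T CRE-bla cells, overnight plating, 3 h compound incubation at 37 C/5% CO2, then 2 h room-temperature LiveBLAzer B/G FRET substrate loading.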

The nature of assay [16]: cAMP Responsive Elements (CRE) small molecule antagonists, cell-based qHTS assay (AID 1963591; active = well fitted inhibition curve with a large enough effect in the signal ratio in the repeat runs, not every such curve was filed as active; the % refers to the signal ratio). In outline: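 Fluorescence intensity from cleaved LiveBLAzer B/G substrate (2 h, room temperature) quantified CRE-bla activity in HEK 293T cells exposed 3 h to compound with 0.25 uM final NKH477.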
The target in assay [17] is Beta-2 adrenergic receptor (Homo sapiens) (UniProt P07550). As to the kind of experiment: Adrenergic beta2 receptor (ADRB2) small molecule antagonists, cell-based qHTS assay (AID 1963592). Note: series mostly up to about 92 µM; nearly all actives have a fitted effect of over 50% in size. The essentials: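 Assay format: CHO-ADRB2 cells, 18-20hr seeding at 37C/5% CO2, then compound plus 1nM isoproterenol agonist mix for 0.5hr RT. Homogeneous time-resolved fluorescence cAMP detection after 1hr, expressed as 665/615 nm ratio.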
Chain of Beta-2 adrenergic receptor (Homo sapiens) (P07550 whole entry, looked up): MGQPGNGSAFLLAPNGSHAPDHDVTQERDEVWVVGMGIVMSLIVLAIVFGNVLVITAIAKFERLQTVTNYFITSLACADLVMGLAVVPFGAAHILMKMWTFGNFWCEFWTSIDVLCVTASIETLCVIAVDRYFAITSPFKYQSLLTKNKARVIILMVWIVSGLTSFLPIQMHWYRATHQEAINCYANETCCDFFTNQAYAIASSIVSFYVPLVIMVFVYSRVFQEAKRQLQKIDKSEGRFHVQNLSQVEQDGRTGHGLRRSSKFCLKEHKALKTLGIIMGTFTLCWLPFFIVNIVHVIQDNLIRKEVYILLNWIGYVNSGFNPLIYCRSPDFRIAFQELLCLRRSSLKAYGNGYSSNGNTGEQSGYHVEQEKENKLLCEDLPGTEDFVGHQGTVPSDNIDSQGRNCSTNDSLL

Assay [18] deals with D(2) dopamine receptor (Homo sapiens) (UniProt P14416). Kind of assay: Dopamine D2 receptor (DRD2) small molecule agonists, cell-based qHTS assay (AID 1963594). Note: nearly all actives have a fitted effect of over 35% in size. The essentials:
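cAMP accumulation in DRD2-HEK293 cells measured by HTRF after 1 h detection; compounds added 10 min before NKH477 (200nM […]) forskolin-analogue stimulation, 30 min at room temperature, with Ro20-1724 present at 0.1 mM final.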

The target is the same in assay [19]. Kind of assay: Dopamine D2 receptor (DRD2) small molecule antagonists, cell-based qHTS assay (AID 1963595; active = well fitted inhibition curve with a large enough effect in the signal ratio in the repeat runs, with a control signal flat; the % refers to the signal ratio). In outline:
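Antagonist mode in DRD2-HEK293 cells: after compound addition with 0.1 mM Ro20-1724, cells received quinpirole (12 nM) and NKH477 (200 nM) for 30 min at room temperature; HTRF cAMP read after 1 h detection.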

Where “and” joins values, the source holds several entries; their conditions need not be identical. Equal entries are not always repeated. Records with an inconclusive call do not appear. Calls of active or inactive are those of the source. Unless noted, calls come from the whole dose curve.

Chain of Muscarinic acetylcholine receptor M1 (Homo sapiens) (P11229 whole entry, looked up): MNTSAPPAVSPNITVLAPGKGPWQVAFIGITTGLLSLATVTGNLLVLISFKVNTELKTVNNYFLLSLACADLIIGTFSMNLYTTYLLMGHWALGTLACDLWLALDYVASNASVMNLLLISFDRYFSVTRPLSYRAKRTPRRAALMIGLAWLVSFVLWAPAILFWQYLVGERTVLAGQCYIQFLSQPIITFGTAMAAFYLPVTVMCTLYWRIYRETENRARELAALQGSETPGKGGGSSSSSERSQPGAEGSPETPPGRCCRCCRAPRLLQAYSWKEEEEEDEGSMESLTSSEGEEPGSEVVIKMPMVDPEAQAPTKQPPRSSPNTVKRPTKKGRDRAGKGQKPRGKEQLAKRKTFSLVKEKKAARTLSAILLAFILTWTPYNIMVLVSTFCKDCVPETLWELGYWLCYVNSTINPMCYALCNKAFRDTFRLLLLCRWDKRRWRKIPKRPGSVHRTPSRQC
Chain of KiSS-1 receptor (Homo sapiens) (Q969F8 whole entry, looked up): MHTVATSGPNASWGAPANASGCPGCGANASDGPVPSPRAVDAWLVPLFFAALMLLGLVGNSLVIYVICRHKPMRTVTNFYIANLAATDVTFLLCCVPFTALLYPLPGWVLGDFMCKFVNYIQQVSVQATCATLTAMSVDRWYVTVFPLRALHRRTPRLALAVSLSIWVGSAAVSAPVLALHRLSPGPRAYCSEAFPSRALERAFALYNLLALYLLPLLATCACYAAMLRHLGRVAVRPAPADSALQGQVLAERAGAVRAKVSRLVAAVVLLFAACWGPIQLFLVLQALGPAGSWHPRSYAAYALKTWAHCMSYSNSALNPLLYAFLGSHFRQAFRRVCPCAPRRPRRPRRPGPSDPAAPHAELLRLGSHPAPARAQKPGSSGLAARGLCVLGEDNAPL
Chain of Gonadotropin-releasing hormone receptor (Homo sapiens) (P30968 whole entry, looked up): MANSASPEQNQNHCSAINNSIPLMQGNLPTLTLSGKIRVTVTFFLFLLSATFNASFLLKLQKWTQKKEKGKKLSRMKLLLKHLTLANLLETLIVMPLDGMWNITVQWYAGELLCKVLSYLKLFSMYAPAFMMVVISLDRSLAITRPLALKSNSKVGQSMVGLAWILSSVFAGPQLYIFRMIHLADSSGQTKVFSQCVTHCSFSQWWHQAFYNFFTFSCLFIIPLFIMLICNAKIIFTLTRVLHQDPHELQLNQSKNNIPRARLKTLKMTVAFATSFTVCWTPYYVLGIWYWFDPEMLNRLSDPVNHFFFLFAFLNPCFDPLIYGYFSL
Chain of D(2) dopamine receptor (Homo sapiens) (P14416 whole entry, looked up): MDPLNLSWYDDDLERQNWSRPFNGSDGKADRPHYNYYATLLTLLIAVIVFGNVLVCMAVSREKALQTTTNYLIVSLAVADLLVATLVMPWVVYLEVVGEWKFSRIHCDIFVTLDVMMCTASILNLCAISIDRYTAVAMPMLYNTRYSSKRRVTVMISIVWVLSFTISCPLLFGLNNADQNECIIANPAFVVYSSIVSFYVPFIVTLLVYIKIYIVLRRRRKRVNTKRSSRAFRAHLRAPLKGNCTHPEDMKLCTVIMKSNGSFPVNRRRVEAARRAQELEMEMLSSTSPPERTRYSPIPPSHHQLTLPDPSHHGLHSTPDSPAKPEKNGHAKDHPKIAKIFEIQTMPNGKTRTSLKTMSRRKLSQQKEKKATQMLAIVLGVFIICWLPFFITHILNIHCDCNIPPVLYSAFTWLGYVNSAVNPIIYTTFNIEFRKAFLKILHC

Consider `CC1=C2[C@H]3OC(=O)[C@@H](C)[C@@H]3CC[C@@]2(C)C=CC1=O`, for which the Potency entry in assay [1], in assay [2], in [3], in assay [4], in assay [5] and in [6] was “inactive” each time. In addition, the Potency entry in [7], in assay [8], in assay [9], in assay [10], in assay [11] and in assay [12] was “inactive” throughout. In addition, the Potency entry in assay [13], in [14], in assay [15], in [16], in assay [17] and in assay [18] was “inactive” in each case. Moreover, the Potency result in assay [19] was “inactive”.
Turning to `ClC1=C(Cl)C2(Cl)C3C(Cl)C(Cl)CC3C1(Cl)C2(Cl)Cl` (stereo not drawn), the Potency in [1] was 30.5 µM (active) and 43.3 µM (active); in [2], 4.84 µM (active) and 12.2 µM (active). Further, the Potency entry in assay [3], in assay [4], in assay [5], in assay [6], in [7] and in assay [8] was “inactive” each time. Further, the Potency entry in [9], in assay [10], in assay [11], in assay [12], in [13] and in assay [14] was “inactive” in each case. For the same compound, the Potency entry in assay [18] is “inactive”.
Consider `CNC(=S)S`, for which the Potency result in assay [1], in [2], in [3], in assay [4], in assay [5] and in assay [6] was “inactive” each time. In addition, the Potency result in [7], in assay [8], in assay [9], in assay [10], in assay [12] and in assay [13] was “inactive” each time. The Potency entry in assay [14], in assay [15], in assay [16], in assay [17], in [18] and in [19] was “inactive” in each case.
In the case of `CCCC1COC(Cn2cncn2)(c2ccc(Cl)cc2Cl)O1` (stereo not drawn), the Potency result in [1], in assay [2], in assay [3], in [4], in assay [5] and in [6] was “inactive” in each case. The Potency result in assay [7], in assay [8], in assay [9], in assay [10], in assay [12] and in assay [13] was “inactive” each time. The Potency entry in assay [16], in assay [17], in assay [18] and in [19] was “inactive” throughout.
`N[C@@H](Cc1ccc(N(CCCl)CCCl)cc1)C(=O)O`: the Potency result in [1], in assay [2], in [3], in assay [4], in [5] and in assay [6] was “inactive” each time. Further, the Potency entry in [7], in [8], in assay [9], in assay [10], in [15] and in assay [16] was “inactive” in each case. The Potency result in assay [17], in assay [18] and in [19] was “inactive” throughout.
Regarding `CCC12COCN1COC2`, the Potency result in assay [1], in assay [2], in [3], in [4], in assay [5] and in assay [6] was “inactive” each time. Further, the Potency result in [7], in [8], in assay [9], in assay [10], in [11] and in [12] was “inactive” throughout. Besides, the Potency entry in [14], in assay [15], in [16], in assay [17], in assay [18] and in assay [19] was “inactive” each time.
Turning to `O=S(=O)(c1ccc(Cl)cc1)c1cc(Cl)c(Cl)cc1Cl`, the Potency result in [1], in [3], in assay [4], in [5], in assay [6] and in assay [7] was “inactive” in each case. The Potency result in [8], in [9], in assay [10], in [11], in assay [12] and in assay [13] was “inactive” throughout. Also, the Potency result in assay [14], in assay [15], in [16], in [17] and in assay [18] was “inactive” in each case. Besides, the Potency in assay [2] is 48.5 µM (active).
For `ClCc1ccccc1`, the Potency result in assay [1], in assay [2], in assay [3], in [4], in assay [5] and in assay [6] was “inactive” in each case. The Potency result in [7], in [8], in [9], in assay [10], in [11] and in assay [12] was “inactive” in each case. For the same compound, the Potency result in assay [13], in assay [14], in assay [15], in assay [16], in assay [17] and in [18] was “inactive” each time. Further, the Potency result in [19] was “inactive”.
